TDP1 block – inhibitors of human tyrosyl-DNA phosphodiesterase TDP1; Q9NUW8; recombinant TDP1, AlphaScreen DNA substrate cleavage; Potency, µM (highest dose often 130 µM), without a hit: at the top dose activity change, negative = inhibition, hits mostly inhibitors; hit rate 0.28% among 350,000; further: nearly all actives have a fitted effect of over 40% in size
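Here, a 5' biotin and 3' phosphotyrosine-FITC DNA oligonucleotide reports Tdp1 activity: intact substrate bridges AlphaScreen beads, while cleavage leaves a 3' phosphate and drops signal. All incubations at room temperature.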
TDP1 cell noCPT – qHTS for Inhibitors of human tyrosyl-DNA phosphodiesterase 1 (TDP1): qHTS in cells in absence of CPT; hit rate 15% among 420,000; Potency, µM (top dose mostly 46.2 µM), inactives show at the highest dose activity change, negative = growth inhibition, most hits filed as inhibitors; DT40 Tdp1-/- hTDP1 cells, no CPT, ATP luminescence, 48 h; AID 686978, 2013; further: nearly all actives have a fitted effect of over 55% in size
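Compound effects on proliferation are scored in DT40 Tdp1-/-;hTDP1 cells in the absence of CPT. ATP levels (CellTiter-Glo luminescence) are recorded after a ≥48 hr, 37 °C incubation.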
RORgamma inh – blocks mouse ROR gamma transcriptional activity; P51450; Drosophila S2 Gal4-RORgamma UAS-luciferase reporter, 20 h; Potency, µM (top dose mostly 53.6 µM), for the others: at the top dose activity change, negative = inhibition, usual class: inhibitors; hit rate 5.4% among 310,000; AID 2551; further: nearly all actives have a fitted effect of over 60% in size
Target sequence (P51450 whole entry, looked up, the tested form may be a part): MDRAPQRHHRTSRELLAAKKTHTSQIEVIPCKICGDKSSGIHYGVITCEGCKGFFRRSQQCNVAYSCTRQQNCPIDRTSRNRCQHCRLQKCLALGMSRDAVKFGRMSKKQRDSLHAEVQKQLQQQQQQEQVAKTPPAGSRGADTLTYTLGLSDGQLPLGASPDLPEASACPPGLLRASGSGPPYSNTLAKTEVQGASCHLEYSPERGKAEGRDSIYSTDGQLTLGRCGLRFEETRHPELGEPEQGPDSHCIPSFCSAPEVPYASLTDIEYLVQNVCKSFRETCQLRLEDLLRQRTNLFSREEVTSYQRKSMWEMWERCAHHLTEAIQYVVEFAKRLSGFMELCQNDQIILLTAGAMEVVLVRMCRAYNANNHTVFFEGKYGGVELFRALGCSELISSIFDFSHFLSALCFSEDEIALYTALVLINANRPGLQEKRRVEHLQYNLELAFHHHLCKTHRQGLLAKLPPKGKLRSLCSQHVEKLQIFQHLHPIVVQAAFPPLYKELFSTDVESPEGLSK
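Drosophila S2 cells stably expressing Gal4-DBD/mouse RORγ fusion under metallothionein promoter plus UAS-luciferase; compound 1 h, then 700 uM CuSO4 induction for 20 h at ambient temperature; inhibition read as reduced luminescence.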
Gal4-VP16 FLuc – inhibits Gal4-VP16 luciferase reporter, ROR gamma counter-screen | Potency, µM (titrated, usually from 53.6 µM), without a hit: at the highest dose activity, negative = inhibition, actives largely listed as inhibitors | AID 2546 | hit rate 3.5% among 310,000 | Drosophila S2 Gal4-VP16 UAS-luciferase, luminescence, 20 h;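 further: Gal4-VP16 expression switched on by copper sulfate through the metallothionein promoter; nearly all actives have a fitted effect of over 50% in size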
TDP1 cell CPT – growth inhibition of DT40 Tdp1-/-;hTDP1 cells with camptothecin (screen for TDP1 inhibitors); chicken DT40 Tdp1-/-;hTDP1 cells + 20 nM CPT, ATP luminescence, 48 h; hit rate 12% among 420,000; Potency, µM (titrated, usually from 46.2 µM), for inactives: at the top dose activity change, negative = growth inhibition, hits mostly inhibitors; AID 686979; further: nearly all actives have a fitted effect of over 55% in size
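Cell growth measured by CellTiter-Glo luminescence after a minimum 48 h, 37 C compound exposure with 20 nM CPT in Tdp1-knockout DT40 cells stably expressing hTDP1, seeded 400/well; qHTS titration format.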
Starred values were filed as active, the others as inactive; ? = inconclusive; · = not tested or not shown; [ ] = dose if it differs, or a comment. Shown are actives, neighbours in structure and some others; about 19% of the full set was active somewhere. The call rests on the fitted dose curve; in most records, active means well fitted curve in the direction sought with a large enough effect; inconclusive means small, poorly fitted or top-dose-only effect, or another doubt; inactive means no such curve, though single readings can be large; an effect the other way counts as inactive or inconclusive. On the % scale 0 is the no-effect control and ±100 the full control effect; potency means the concentration at half of the fitted maximal effect.

SMILES	TDP1 block	TDP1 cell noCPT	RORgamma inh	Gal4-VP16 FLuc	TDP1 cell CPT
C(=N\n1cnnc1)/c1nc2ccccc2[nH]1	4.1%	-26.1%	?	2.2%	-1.7%
Cc1ccc(C(=O)N/C(=C\c2ccc(-c3cccc([N+](=O)[O-])c3)o2)C(=O)NCCCN2CCOCC2)cc1	6.2%	?	-21.2%	-13.1%	?
Cc1ccc(Nc2c3c(nc4ncnn24)CC(C)CC3)cc1 (stereo not drawn)	0.0%	?	17.8µM*	?	?
CC(C)[C@H](NC(=O)c1ccccc1)C(=O)OCc1nnc(-c2ccccc2)o1	3.5%	23.1µM*	16.4%	-12.4%	?
COc1cccc(N2CCN(Cc3nnnn3C3CCCCC3)CC2)c1	2.4%	-33.4%	0.8%	-13.1%	-23.9%
COc1ccc(NC(=O)CCc2nnc3n(CC(C)C)c(=O)c4ccccc4n23)cc1	2.0%	-19.9%	·	·	0.4%
COc1cccc(OC)c1C(=O)Nc1ccc2c(c1)N(C(C)=O)CCC2	6.2%	-4.0%	·	·	-2.3%
CCCCCCSc1ccc(-c2nc3ccc(C)cn3c2NC2CCCCC2)cc1	-0.1%	18.4µM*	·	·	16.4µM*
COC(=O)C1=C(C)N(CCCC(=O)O)C(=O)NC1c1cccs1 (stereo not drawn)	-2.6%	-5.9%	-14.5%	1.2%	-5.2%
COC(=O)C1(C(=O)OC)C[C@H](/C=C/c2ccccc2)N(Cc2ccccc2OC)[C@@H]1c1ccccc1	·	14.6µM*	·	·	?
COc1ccc(C(=O)C2CCCN(C(=O)c3ccc4cc[nH]c4c3)C2)c(C)c1 (stereo not drawn)	0.0%	?	17.6%	-2.5%	16.4µM*
COc1ccccc1/C=C/C=N/n1c(-c2n[nH]c3c2CCC3)n[nH]c1=S	3.5%	13µM*	-29.6%	0.3%	?
COc1cccc([C@@H]2Oc3ccc(OC)cc3C(=O)[C@H]2OC(=O)NC2CCCC2)c1	3.7%	·	6.9%	0.6%	·
CCOC(=O)N1CCN(C(=S)Nc2ccccc2C)CC1	4.7%	-5.3%	-19.2%	-5.1%	-6.7%
Cc1ccc(C(=O)OCC(=O)NCc2cccs2)cc1	2.6%	23.6%	44.4%	-3.1%	3.4%
C/C(CC(=O)Nc1ccc(OCc2ccccc2)cc1)=N\NC(=O)C(=O)Nc1ccc(C)c(Cl)c1	10.7%	18.4µM*	-40.8%	?	?
CCCCn1c(NC(=O)CC)c(C#N)c2nc3ccccc3nc21	3.1%	-15.7%	-0.3%	-16.6%	-2.5%
CC(C)c1ccc(NC(=O)Cn2nnc(C(=O)NCc3ccc4c(c3)OCO4)c2N)cc1	-0.2%	-10.4%	-16.8%	-4.8%	?
Cc1cc(C)cc(NC(=O)C(Nc2ccccc2)c2ccccc2)c1 (stereo not drawn)	1.1%	-27.4%	44.9%[10 µM]	11.5%	18.4µM*
COc1ccc2cc(C(=O)C3CCCN(C(=O)C4=NN(C)C(=O)CC4)C3)ccc2c1 (stereo not drawn)	4.0%	?	7.0%	10.6%	-25.7%
C=CCn1c(=S)[nH]c2sc3c(c2c1=O)CCCC3	·	-6.8%	0.398µM*	0.708µM*	-26.3%
COc1ccc(NC(=O)Cn2c3ccccc3c3nc4n(c(=O)c32)CCS4)cc1OC	-2.3%	?	-44.2%	?	?
NC(=S)N/N=C/c1ccc(-c2cc(Cl)c(Cl)cc2Cl)o1	7.7%	4.61µM*	0.562µM*	1.12µM*	3.66µM*
O=c1c2ccccc2[nH]c(=S)n1CC1CCCO1 (stereo not drawn)	·	-24.3%	·	·	3.6%
CCOC(=O)c1ccccc1NC(=O)N(C(C)C)C1CCN(C(C)=O)CC1	0.0%	14.6µM*	·	·	14.6µM*
N#CC(=C=[N-])c1nc2ccccc2nc1-[n+]1ccccc1	7.1%	0.6%	-3.0%	-2.9%	-3.8%
O=C(NCC1COc2ccccc2O1)c1cccc(S(=O)(=O)N2CCN(c3ccccc3)CC2)c1 (stereo not drawn)	-9.3%	20.6µM*	·	·	18.4µM*
COc1ccc2c(c1)OC[C@H]1[C@@H]2N2C(=O)[C@@H](C)NC(=O)[C@@]2(C)[C@H]1c1ccccc1	-0.1%	-16.1%	·	·	8.3%
N=c1c(-c2nc3ccccc3[nH]2)cc(C(=O)c2ccco2)nn1-c1ccccc1	10.5%	3.26µM*	2.82µM*	5.01µM*	2.59µM*
C/C(=N\NC(=O)c1ccc(N/N=C(\C)c2ccncc2)cc1)c1ccncc1	7.0%	20.6µM*	-21.5%	5.2%	?
